In PubChem BioAssay (EPA / NIEHS):
“And” between values parts separate entries of the source, which are not always exact repeats. Identical values can stand only once. More than one record can exist for a structure, and the calls need not agree. The source made the active and inactive calls. The calls were made as follows: active = hit-call score of the fitted dose curve at least 0.9, where 1 is the maximum; inactive = score below 0.9.

Read-out: Interferon-gamma inducible Protein 10 (IP10), CXCL10 (gene 3627)
Experiment: BSK_BE3C_IP10: BioMAP Diversity Plus: BE3C Assay for Interferon-gamma inducible Protein 10 (IP10) Biomarker Activity (AID 2283034)
Conditions: primary human bronchial epithelial cells; actives raise or lower the signal
Procedure: BSK_BE3C is a cell-based, multiplexed-readout assay that uses bronchial epithelial cell, a human lung primary cell, with measurements taken at 24 hours after chemical dosing in a 96-well plate.BSK_BE3C_IP10 is an assay component measured in the BSK_BE3C assay. It measures IP-10 antibody related to regulation of gene expression using ELISA technology.Data from the assay component BSK_BE3C_IP10 was analyzed into 1 assay endpoint. This assay endpoint, BSK_BE3C_IP10, was analyzed with bidirectional fitting relative to DMSO as the negative control and baseline of activity. Using a type of binding reporter, gain or loss-of-signal activity can be used to understand changes in the signaling as they relate to the gene CXCL10. Furthermore, this assay endpoint can be referred to as a primary readout, because this assay has produced multiple assay endpoints where this one serves a signaling function. To generalize the intended target to other relatable targets, this assay endpoint is annotated to the cytokine intended target family, where the subfamily is chemotactic factor.
The levels of cell surface (or secreted, indicated by the prefix "s") biomarker endpoints were measured by ELISA. Overt cytotoxicity to cells in confluent adherent cultures (all systems other than the BT system) was assessed by measuring total protein levels using sulforhodamine B (SRB) staining in parallel cultures at the time of biomarker measurements, indicated as SRB endpoints. For proliferation assays for adherent cell types, individual cell types are cultured at sub-confluence and relative cell numbers quantified by SRB staining at time points optimized for each system (48 h: 3C and CASM3C systems; 72 h: BT and HDF3CGF systems; 96 h: SAg system). SRB was performed by staining cells with 0.1% SRB after fixation with 10% TCA and reading wells at 560 nm.Viability and proliferation of PBMC (T cells) was quantified by Alamar Blue reduction for the SAg and BT systems. For PBMC viability (referred to as PBMC Cytotoxicity within the assay endpoint names), cells were plated (75,000/well in a 96-well plate) and then chemical samples added for 1 h before addition of activators, SEB and TSST-1 (20 ng/mL final concentration each). Cells were incubated for 90 h. Then, Alamar Blue (20 uL/well) (Invitrogen, Cat DAL1100) was added for 6 h, and the plates were read with a fluorescence microplate reader at 546/580 nm (excitation/emission). For PBMC proliferation, cells were plated and activated as above but incubated for only 16 h prior to addition of Alamar Blue. Plates were read after 6 h.

**Q.** Which outcome does the source give for CC(C)CCCCCCOC(=O)CCCCC(=O)OCCCCCCC(C)C here?
**A.** inactive

**Q.** For O=C(O)c1ccccc1C(c1ccc(O)cc1)c1ccc(O)cc1, which AC50 is on record?
**A.** 31.1 µM (active)

**Q.** With O=C(O)Cc1cc(I)c(Oc2cc(I)c(O)c(I)c2)c(I)c1 as the molecule, how does the AC50 read?
**A.** 2.73 µM (active)

**Q.** CCCCC(CC)COC(=O)CCCCC(=O)OCc1ccccc1 (stereo not given) was tested. Which outcome did it give?
**A.** inactive

**Q.** How did the outcome turn out when Nc1cccc2c(N)cccc12 was run?
**A.** inactive

**Q.** For OC1CCCCC1, which outcome is on record?
**A.** inactive

**Q.** Which outcome does the source give for c1ccc2cc3c(ccc4ccccc43)cc2c1 here?
**A.** inactive

**Q.** Oc1cccc(O)c1 was tested. Which outcome did it give?
**A.** inactive

**Q.** How did the outcome turn out when COc1ccc([N+](=O)[O-])cc1N was run?
**A.** inactive

**Q.** With CC(=O)CC(C)(C)O as the molecule, how does the outcome read?
**A.** inactive

**Q.** Which outcome does the source give for Cc1cc(C)c(O)c(C)c1 here?
**A.** inactive

**Q.** For CN(C)C=O, which outcome is on record?
**A.** inactive

**Q.** How did the outcome turn out when c1ccc2c(c1)ccc1ccccc12 was run?
**A.** inactive

**Q.** C#C[C@]1(O)CC[C@H]2[C@@H]3CCC4=CC(=O)CC[C@@H]4[C@H]3CC[C@@]21C was tested. Which outcome did it give?
**A.** inactive

**Q.** Which outcome does the source give for C=C(C)C(=O)OCCC(F)(F)C(F)(F)C(F)(F)C(F)(F)C(F)(F)C(F)(F)F here?
**A.** inactive

**Q.** How did the outcome turn out when C[C@@H]1C[C@H]2[C@@H]3CCC4=CC(=O)C=C[C@]4(C)[C@@]3(F)[C@@H](O)C[C@]2(C)[C@@]1(O)C(=O)COP(=O)(O)O was run?
**A.** inactive

**Q.** O=C(OCCOCCOC(=O)c1ccccc1)c1ccccc1 was tested. Which outcome did it give?
**A.** inactive

**Q.** Which outcome does the source give for COC(=O)CCCCC(=O)OC here?
**A.** inactive

**Q.** With CC(C)(C)c1cccc(C(C)(C)C)c1O as the molecule, how does the outcome read?
**A.** inactive

**Q.** Which outcome does the source give for CC(O)CO (stereo not given) here?
**A.** inactive

**Q.** CCOC(=O)CC(O)(CC(=O)OCC)C(=O)OCC was tested. Which outcome did it give?
**A.** inactive

**Q.** For CCCCOCCO, which outcome is on record?
**A.** inactive

**Q.** CC1=C(/C=C/C(C)=C/C=C/C(C)=C/C(=O)O)C(C)(C)CCC1 was tested. Which AC50 did it give?
**A.** 20 µM (active)

**Q.** Which AC50 does the source give for CCc1nn(C2CCCCC2)c2cc(C3(C#N)CCC(C(=O)O)CC3)ccc12 (stereo not given) here?
**A.** 15.2 µM (active)

**Q.** Which outcome does the source give for CCCCC(CC)COC(=O)CCCCC(=O)OCC(CC)CCCC (stereo not given) here?
**A.** inactive

**Q.** How did the outcome turn out when CN1CCC[C@H]1c1cccnc1 was run?
**A.** inactive

**Q.** How did the outcome turn out when CC(C)(C)c1cc(C(C)(C)C)c(O)c(C(C)(C)C)c1 was run?
**A.** inactive

**Q.** For CCCCCCC(=O)O, which outcome is on record?
**A.** inactive

**Q.** With O=c1c(-c2ccc(O)cc2)coc2cc(O)ccc12 as the molecule, how does the outcome read?
**A.** inactive

**Q.** Which results are given for OCCC(F)(F)C(F)(F)C(F)(F)C(F)(F)C(F)(F)C(F)(F)C(F)(F)C(F)(F)F?
**A.** outcome: inactive; AC50: 12.7 µM (active) and 17.9 µM (active)

**Q.** How did the outcome turn out when CCCCCCCCC(=O)O was run?
**A.** inactive

**Q.** For CCCOc1sc(C(=O)N2CCC(c3cc(CN)ccc3F)CC2)c(C)c1Br, which AC50 is on record?
**A.** 9.51 µM (active)

**Q.** CCC(=C(c1ccc(O)cc1)c1ccc(OCCN(C)C)cc1)c1ccccc1 was tested. Which AC50 did it give?
**A.** 8.38 µM (active)

**Q.** With NC(=O)N1C(=O)C(C(=O)c2cc(Cl)cs2)c2cc(F)c(Cl)cc21 (stereo not given) as the molecule, how does the AC50 read?
**A.** 6.63 µM (active)

**Q.** For CN1CCN(c2ccccc2/C=C2\SCCN(c3ccc(Cl)c(Cl)c3)C2=O)CC1, which AC50 is on record?
**A.** 30.4 µM (active)

**Q.** With CCN(CC)CCNc1ccc(CNC=O)c2sc3ccc(OC)cc3c(=O)c12 as the molecule, how does the AC50 read?
**A.** 14.3 µM (active)

**Q.** Which AC50 does the source give for Oc1cc2ccccc2c2ccccc12 here?
**A.** 13 µM (active)

**Q.** With CCCCCCCCOC(=O)CCCCCCCCC(=O)OCCCCCCCC as the molecule, how does the outcome read?
**A.** inactive

**Q.** For FC(F)(I)C(F)(F)C(F)(F)C(F)(F)C(F)(F)C(F)(F)I, which AC50 is on record?
**A.** 18.4 µM (active) and 16.9 µM (active) and 45.2 µM (active)
